Screens deposited in PubChem by National Center for Advancing Translational Sciences (NCATS).
An excerpt weighted towards active compounds, which were near 8% of everything screened.
MCF10A rerep = inducers of DNA re-replication in MCF 10A breast cells. MCF 10A DNA re-replication, Hoechst nuclear intensity, 48 h. Potency, µM (titrated, usually from 46.1 µM), for the others: at the top dose activity, positive = re-replication, actives largely listed as activators. 350,000 tested, 2.9% active; also: % of control where 0% means no effect; nearly all actives have a fitted effect of over 50% in size
KB-3-1 tox = kills parental KB-3-1 adenocarcinoma cells. KB-3-1 viability, CellTiter-Glo ATP luminescence, 72 h. Potency, µM (highest dose often 46.1 µM), actives largely listed as cytotoxic. 400,000 tested, 1.4% active; also: % is scaled to controls: 0 for no effect and ±100 for the full control effect; nearly all actives have a fitted effect of over 60% in size
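Parental KB-3-1 viability, qHTS format: 72 h compound exposure, 37 °C; CellTiter-Glo; media-only wells and DMSO plates as controls; concentration-effect fits on corrected data.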
KB-V1 MDR tox = kills drug-selected multidrug resistant KB-V1 cells; KB-V1 MDR cells viability, CellTiter-Glo, 72 h; Potency, µM (doses to about 46.1 µM), most hits filed as cytotoxic; 400,000 tested, 3.4% active; AID 1347076; also: % is scaled to controls: 0 for no effect and ±100 for the full control effect; nearly all actives have a fitted effect of over 60% in size
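Compound-treated KB-V1 multidrug-resistant cells, 72 h, 37 degrees C; viability by CellTiter-Glo. Fitted qHTS curves give the values.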
SW480 rereplic = DNA re-replication induction in SW480 cells. SW480 DNA re-replication, Hoechst DNA content imaging, 48 h. Potency, µM (highest dose often 46.1 µM), for inactives: at the highest dose re-replication activation, actives largely listed as activators. 340,000 tested, 1.8% active. AID 624297; also: % of control where 0% means no effect; nearly all actives have a fitted effect of over 55% in size
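Quantitative HTS format with DMSO vehicle controls; 48 hr drug incubation at 37 C, then 40 min Hoechst staining and scanning imager measurement at 405 nm excitation.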
HT1080-NT tox = kills 2HG-producing HT-1080-NT fibrosarcoma cells; Potency, µM (top dose mostly 46.1 µM), without a hit: at the top dose activity, negative = less viability, most hits filed as cytotoxic; 360,000 tested, 1.6% active; HT-1080-NT fibrosarcoma viability, CellTiter-Glo ATP luminescence, 48 h; AID 686970;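 also: NT is the 2HG producing partner of a matched IDH1 knockdown line; 0% = DMSO-treated cells and -100% = media-only wells without cells; nearly all actives have a fitted effect of over 55% in size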
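750 cells/well, RPMI + 5% FBS; 2 h settle, compound pin-transfer, 48 h at 37 degrees C. CellTiter-Glo 10 min RT, luminescence. Normalized to DMSO and media-only wells.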
HT1080 IDH1KD tx = toxicity to HT-1080 IDH1 knockdown cells (counter line); HT-1080 IDH1 knockdown viability, ATP luminescence, 48 h; Potency, µM (titrated, usually from 46.1 µM), inactives show at the highest dose activity, negative = toxicity, usual class: cytotoxic; 360,000 tested, 2% active; AID 686971;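 also: 0% = DMSO wells and -100% = cell-free medium wells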
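Viability of IDH1-knockdown HT-1080 fibrosarcoma cells was assessed by CellTiter-Glo after 48 h at 37 °C with titrated compound; concentration-effect curves were classified by fit quality and response size.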
Numbers without * were called inactive; i = inactive; u = inconclusive; x = not tested or not shown. Calls follow the shape of the dose curve; as a rule, active = well fitted curve in the direction sought with a large enough effect; inconclusive = small, poorly fitted or top-dose-only effect, or another doubt; inactive = no such curve, though single readings can be large; an effect the other way counts as inactive or inconclusive. Potency is read from the fitted curve at half-maximal effect.

SMILES	MCF10A rerep	KB-3-1 tox	KB-V1 MDR tox	SW480 rereplic	HT1080-NT tox	HT1080 IDH1KD tx
COc1ccc(CNC(=O)c2sc(=O)n(Cc3ccccc3C)c2C)cc1	x	i	u	x	-11.0%	-14.3%
CC(=O)Nc1ccc(C(=O)CSc2cc(C)c3cccc(C)c3n2)cc1	u	u	13µM*	u	-1.5%	-0.9%
Clc1ccc(-n2ncc3c(NCC4CCCO4)ncnc32)cc1 (stereo unspecified)	u	23.1µM*	11.6µM*	18.4µM*	u	u
N#CCSc1nnc(-c2c[nH]c3ccccc23)o1	1.7%	i	i	-0.1%	12.2%	5.2%
CC(C)(O)C#Cc1ccc(C(=O)N2CCN(c3ccc([N+](=O)[O-])cc3)CC2)cc1	10.1%	i	i	-2.7%	-6.3%	-11.9%
CCCNC(=O)C1CCN(S(=O)(=O)c2c(C)noc2/C=C\c2ccc(OC)cc2)CC1	35.7%	i	i	19.6%	14.8%	13.7%
COc1ccc(NS(=O)(=O)c2ccc(N3CCCCC3)c(N)c2)cc1	9.4%	20.6µM*	u	-3.6%	-19.1%	-25.7%
O=C1/C(=C/c2ccncc2)CCc2ccccc21	u	i	14.6µM*	20.6µM*	-8.7%	u
Cc1cc(C)nc(N2CCCC(C(=O)NC(C)CCc3ccco3)C2)n1 (stereo unspecified)	4.8%	i	10.3µM*	-0.3%	-3.6%	12.5%
COc1ccccc1-c1cc(C(=O)Nc2cc(C)nn2-c2ccccc2)no1	1.3µM*	5.17µM*	6.51µM*	21.0%	u	3.16µM*
CCOC(=O)N1CCC(NC(=O)C2CCCN(C(=O)c3cc4sccc4n3C)C2)CC1 (stereo unspecified)	-11.4%	i	u	-4.4%	8.3%	1.2%
Cc1ccccc1C(=O)Nc1cccc(-c2ccc3nncn3n2)c1	-1.9%	i	i	-9.8%	-0.7%	-17.9%
CCCc1cc(C(=O)NNC(=S)Nc2cccc(C)c2)cs1	20.2%	i	14.6µM*	-8.7%	-5.9%	-0.2%
CCN1CCN(c2nc3c(C)cccn3c(=O)c2/C=C(\C#N)C(=O)NCCOC)CC1	16.4µM*	u	i	6.51µM*	4.4%	-0.9%
CC(=O)c1ccc(NC(=O)C2CCN(S(=O)(=O)c3ccc4c(c3)CCCN4C(=O)C3CCC3)CC2)cc1	x	i	i	x	x	x
CCOC(=O)/C(=N\Nc1ncnc2ccccc12)c1ccc(OC)cc1	-21.2%	i	i	11.8%	-23.6%	-0.2%
Cc1coc2c1c(C)cc1oc(=O)c(CC(=O)NCCCN3CCCC3=O)c(C)c12	9.9%	i	i	-3.6%	6.3%	-1.3%
COc1ccc(C2CC(O)(c3ccccc3)Oc3c(C)ccc(C)c32)cc1 (stereo unspecified)	u	u	u	u	-29.8%	-15.3%
CCCCNC(=S)Nc1ccc(Cl)cc1	14.7%	i	16.4µM*	2.8%	-3.8%	-3.1%
O=C(NNC(=O)c1cc(-c2ccc(Cl)c(Cl)c2)nc2ccccc12)Nc1ccccc1	20.6µM*	u	u	u	u	u
c1ccc(CSc2nnc(-c3ccco3)n2Cc2ccco2)cc1	-0.8%	u	20.6µM*	-0.9%	1.4%	-1.7%
Cc1ccc(-n2cc(CNCCc3ncc(C)[nH]3)c(-c3ccc(F)cc3)n2)cc1	u	u	u	u	16.4µM*	20.6µM*
Cc1ccc(NC(=O)c2cc(-n3cnnc3)ccc2Cl)cc1	27.5%	i	i	-1.7%	5.6%	11.4%
COc1cc(/C=N/NC(=O)c2cc(-c3ccccc3OC(C)C)nc3ccccc23)ccc1O	10.3µM*	18.4µM*	11.6µM*	u	-20.2%	u
O=C(CCn1cnc2ccccc21)N/N=C/c1ccccc1O	u	u	i	8.2µM*	u	u
